SARS PLpro yeast = blocks SARS-CoV papain-like protease in a yeast assay | S. cerevisiae expressing SARS-CoV PLpro, growth rescue | Potency, µM (highest dose often 32.9 µM), without a hit: at the highest dose activity, positive = growth rescue, actives largely listed as activators | 330,000 compounds, 0.19% hits; also: potency is read from the fitted curve at half-maximal effect; 0% is about no effect; nearly all actives have a fitted effect of over 55% in size
Shiga inhibitor = inhibitors of Shiga toxin in Vero cells; inhibition, % at 38.7 µM; 290,000 compounds, 9.2% hits; AID 2315; Vero cells, Shiga toxin protein synthesis inhibition reporter; in the data active = inhibition mostly above about 28%, no sharp cut-off; inactive = mostly below about 43%; also: 0% is about no effect
Pf growth 96h = P. falciparum growth inhibition at 96 hours; P. falciparum luciferase reporter growth, 96 h; Potency, µM (series often up to 28.7 µM), for inactives: top-dose activity change, negative = inhibition, most hits filed as inhibitors; 320,000 compounds, 6.9% hits; AID 504834; active = well fitted inhibition curve with a large enough effect; inconclusive = small, poorly fitted or top-dose-only effect, or another doubt; inactive = no such curve, though single readings can be large or run the other way; also: potency is read from the fitted curve at half-maximal effect; % is scaled to controls: 0 for no effect and ±100 for the full control effect
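P. falciparum expressing integrated firefly luciferase, in erythrocytes at 2% hematocrit, 0.05% parasitemia, incubated with compounds 96 h at 37 C, 5% CO2. Growth inhibition read as loss of luminescence; two-generation exposure targets delayed-death apicoplast inhibitors.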
CHX counter-1 = counter-screen hit for Shiga toxin inhibitors, cycloheximide | 300,000 compounds, 12% hits | AID 2314 | max response, % | cell reporter, cycloheximide protein synthesis inhibition counterscreen; in the data active = max response mostly above about 13%, no sharp cut-off; inactive = mostly below about 14%; also: read at 38.3 µM for the half of the compounds with a filed dose; 0% is about no effect
Pf growth 48h = inhibits P. falciparum growth in the first generation, 48 h | P. falciparum luciferase growth in erythrocytes, 48 h | Potency, µM (highest dose often 28.7 µM), inactives show at the highest dose activity change, negative = inhibition, usual class: inhibitors | 310,000 compounds, 5.9% hits | AID 504832; active = well fitted inhibition curve with a large enough effect; inconclusive = small, poorly fitted or top-dose-only effect, or another doubt; inactive = no such curve, though single readings can be large or run the other way; also: potency is read from the fitted curve at half-maximal effect; % is scaled to controls: 0 for no effect and ±100 for the full control effect
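In quantitative HTS format, infected erythrocytes bearing luciferase-reporter parasites were treated for a single generation at 37 C. Luminescence after adding detection reagent served as the growth measure.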
NS1 function inh = blocks influenza NS1 protein function | Potency, µM (highest dose often 46.1 µM), for the others: top-dose activity, positive = more growth | 270,000 compounds, 0.4% hits; also: potency is read from the fitted curve at half-maximal effect; actives are rising curves; nearly all actives have a fitted effect of over 50% in size
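Read-out: OD600 growth recovery of NS1-expressing budding yeast. Cells grown overnight at 30C in -URA glucose medium, washed, resuspended and diluted 1:100 in 2% galactose assay medium, pH 6.0. Same strain lacking NS1 served as positive control.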
CHX counter-2 = affects protein synthesis reporter in cycloheximide counter-screen | 510 compounds, 3% hits | AID 2318 | Potency, µM (doses to about 38.3 µM), for inactives: at the top dose activity (activation), usual class: activators | Cycloheximide counterscreen, protein synthesis reporter, Shiga toxin assay | shares compounds with Shiga inhibitor; also: potency is read from the fitted curve at half-maximal effect; 0% is about no effect
The depositor's hits bear a star; ? = inconclusive; / = no result given; ! = repeats disagree; [ ] = another dose, or the depositor's remark. Shown are actives, neighbours in structure and some others; about 21% of the full set was active somewhere. Unless noted, calls follow the shape of the full dose curve.

SMILES	SARS PLpro yeast	Shiga inhibitor	Pf growth 96h	CHX counter-1	Pf growth 48h	NS1 function inh	CHX counter-2
COc1ccccc1Nc1nc(N)nc(CN2CCN(Cc3ccccc3)CC2)n1	-2%	-11	?	0	?	5%	/
Cc1ccc(NC(=O)CC2C(=O)N(Cc3ccccc3)C(=S)N2NC(=O)c2ccccc2)c(C)c1 (stereo not drawn)	19%	-10	?	-4	?	14%	/
Cc1cc(C)nc(SCC(=O)Nc2cc(C)on2)n1	4%	119*	-14%	10	16%	?	-1%
CC(=O)N1CCCN(Cc2nc(C3(c4ccc(C)cc4)CCCC3)no2)CC1	0%	-4	-14%	-1	-7%	-3%	/
COc1ccccc1C(=O)Nc1nnc(SCC(=O)Nc2ccc3c(c2)oc2ccccc23)s1	-3%	45*	?	2	57%	16%	11µM*
Cc1ccc(C(C(=O)NCc2ccco2)N(C(=O)CNC(=O)c2cccs2)c2c(C)cccc2C)cc1 (stereo not drawn)	6%	-6	33%	6	4%	17%	/
COc1ccc(C2CC(=O)C(C=NCCN3CCOCC3)=C(O)C2)cc1 (stereo not drawn)	-7%	-19	88%	2	3%	-15%	/
Cc1ccccc1C(=O)NN1CCOCC1	1%	21*	?	-1	-4%	13%	-1%
COc1cccc(Oc2ccc(N)cn2)c1	0%	29*	3%	9	36%	2%	1%
CN(C)S(=O)(=O)c1ccc(C(=O)Nc2ccc(CN3CCCC3)cc2)cc1	3%	51*	/	7	?	?	1%
CC(C)C(=O)SCCCCCCC(=O)Nc1nc(-c2ccccc2)cs1	/	16*	/	-1	/	/	1%
C[C@]12CCC(O)CC1=CCC1C2CC[C@]2(C)/C(=N\NC(N)=S)CCC12 (stereo partly drawn)	0%	-6	?	-1	7%	4%	/
Cc1ccc(CSC(Nc2ccc(F)cc2)=C(C#N)C#N)cc1	-2%	21*	?	1	?	-6%	0%
Cc1ccc(N(CC(=O)N2CCc3ccccc3C2)S(C)(=O)=O)cc1	6%	-8	?	4	-8%	17%	/
COC(=O)c1ccc(NC(=O)Cc2ccc(F)cc2)cc1	-2%	151*	59%[1.15 µM]	14	-34%[1.15 µM]	-6%	?
COC(=O)[C@H](Cc1ccccc1)NC(=O)N1CCCCC1C (stereo partly drawn)	-3%	117*	51%	10	32%	0%	1%
Cc1ccccc1CNC(=O)CN(c1cccc([N+](=O)[O-])c1)S(C)(=O)=O	4%	-3	-37%	1	-3%	0%	/
COc1cccc(/C=C/C(=O)c2cccc([N+](=O)[O-])c2)c1OC	0%	60*	8%	11	-1%	-2%	-2%
COc1ccccc1NC(=O)O/N=C(\N)c1ccccc1	-2%	24	-3%	10	8%	-56%	/
CN(C)S(=O)(=O)Oc1ccsc1C(=O)Nc1ccc(Cl)c(Cl)c1	-4%	66*	?	10	?	-13%	3%
Cc1ccc(NC(=O)COc2ccccc2C(=O)Nc2ccccc2)cc1Cl	-1%	7	-95%	0	?	14%	/
COC(=O)c1c(NS(C)(=O)=O)sc2c1CCCC2	-4%	28*	/	-2	20%	-40%	0%
CN(C)C(CNC(=O)CCC(=O)c1ccc(Br)cc1)c1ccccc1 (stereo not drawn)	-3%	38*	-2%	11	-9%	1%	-1%
COc1cccc(OC)c1OCCCOc1ccc(C)cc1Br	-91%	22*	21%	7	?	-27%	2%
Oc1c(Br)cc(Br)cc1C=Nc1ccc2[nH]ncc2c1	-2%	-7	124%	-2	37%	-90%	/
SMILES	SARS PLpro yeast	Shiga inhibitor	Pf growth 96h	CHX counter-1	Pf growth 48h	NS1 function inh	CHX counter-2
CCN(CCNC(=O)C1CCN(Cc2nc(-c3cccc(Cl)c3)oc2C)CC1)c1ccccc1	-2%	105*	?	10	?	-41%	-2%
COc1ccccc1C(CCN(Cc1ccccc1)C(C)=O)c1ccco1 (stereo not drawn)	-3%	-4	?	-2	?	6%	/
CCCCC1(C)Nc2ccccc2-c2nc3ccccc3n21 (stereo not drawn)	-10%	84*	1.3µM*	13	2.1µM*	-87%	22µM*
CCC(C)C1C(C#N)=C(N)OC2=C1C(=O)CC(C)(C)C2 (stereo not drawn)	-5%	14*	?	-2	?	-84%	-2%
COc1ccccc1N1CCN(C2CCN(C(=O)c3ccc(F)cc3)CC2)CC1	2%	-18	19%	0	-25%	9%	/
CCCN(CC(=O)Nc1ccccc1OC)C(=O)c1cc(S(=O)(=O)NCc2ccccc2)ccc1C	1%	-5	?	-3	?	-5%	/
COc1ccc(C)cc1N(CC(=O)NC1CCCC1)C(=O)CCC(=O)Nc1nc(C)cs1	2%	-18	?	-4	?	2%	/
Oc1ccc(Br)cc1Cn1nnc2ccccc21	-7%	-10	-7%	-2	?	-25%	/
CNC(=O)c1cc(S(=O)(=O)Nc2ccc3c(c2)OCO3)ccc1C	-1%	14	22%	-1	15%	2%	/
O=C(COc1ccc2c3c(c(=O)oc2c1)CCCC3)NCc1ccccn1	22%	-2	?	-9	12%	-8%	/
Cc1ccc(S(=O)(=O)Nc2nc3ccccc3nc2NCC2CCCO2)cc1 (stereo not drawn)	1%	3	14%	-3	6%	-6%	/
Cc1ccc2c(c1C)NC(C(=O)O)C1CC=CC21 (stereo not drawn)	4%	110*!	/	5	?	8%	-2%
Cc1ccc(/C=C/C(=O)N2CCN(c3ncccn3)CC2)o1	-19%	15	141%	1	6%	-24%	/
COc1cccc(/C=C/C(=O)c2cccc([N+](=O)[O-])c2)c1	-1%	51*	25%	7	9%	-54%	0%
Nc1nc(-c2nn(Cc3ccccc3F)c3ncccc23)ncc1C1CC1	/	28*	/	2	/	/	3%
CC(=O)Nc1ccc2nc(SCC(=O)NCCOc3ccccc3)sc2c1	-4%	3	55%	6	10%	/	/
CNC(=O)COc1coc(CN2CCN(c3ccc(OC)cc3)CC2)cc1=O	-8%	-4	-30%	3	3%	12%	/
Cc1noc(C)c1COC(=O)COc1cccc2c1OC(C)(C)C2	8%	-5	-17%	-4	4%	-9%	/

High-throughput results (PubChem)
